# Measurements taken from publication PMC6792352, “Limited Chemical Structural Diversity Found to Modulate Thyroid Hormone Receptor in the Tox21 Chemical Library” (Environmental Health Perspectives, 2019).
# Counter-ions that a name gives are not always drawn.
# Tested on: thyroid hormone receptor (endogenous TRα and TRβ)
# Set-up: species or system GH3-TRE-Luc (rat pituitary); GH3-TRE-Luc luciferase reporter, antagonist mode against 1 nM T3, loss of signal, qHTS
# Settings: antagonist mode, 1 nM T3, no GH3 cytotoxicity hit, read-out: Average AC50 (uM) GH3-TRE-Antag
row,Structure (SMILES),AC50
1,COP(=S)(OC)Oc1nc(Cl)c(Cl)cc1Cl [Chlorpyrifos-methyl],78.8 µM
2,CC[C@@H](O)C(C[C@@H](C)N(C)C)(c1ccccc1)c1ccccc1 [(+)-alpha-Methadol hydrochloride],55.7 µM
3,"Clc1ccccc1-c1ccccc1Cl [2,2'-Dichlorobiphenyl]",> 100 µM
4,N#CSCc1ccccc1 [Benzyl thiocyanate],56.4 µM
5,C[C@]12CC[C@H](O)C[C@H]1CC[C@@H]1[C@@H]2CC[C@]2(C)[C@@H](c3ccc(=O)oc3)C[C@H]3O[C@]132 [Bufogenin],39.2 µM
6,CN(C)c1ccc(C(c2ccccc2)c2ccc(N(C)C)cc2)cc1 [Leucomalachite green],20.8 µM
7,C[C@]12CCC(=O)C[C@@H]1CC[C@@H]1[C@@H]2CC[C@@]2(C)[C@H]1CC[C@]2(C)O [Mestanolone],10.8 µM
8,COP(=O)(OC)OC(=CCl)c1cc(Cl)c(Cl)cc1Cl [Tetrachlorovinphos],27.1 µM
9,"C[C@]12CCC(=O)C=C1CC[C@@H]1[C@@H]2CC[C@]2(C)C(=O)CC[C@@H]12 [4-Androstene-3,17-dione]",> 50 µM
10,CCCSP(=S)(OCC)Oc1ccc(Cl)cc1Cl (stereo not shown) [Prothiofos],86.7 µM
11,CCC(N)Cc1c[nH]c2ccccc12 (stereo not shown) [Etryptamine acetate],43.6 µM
12,CC(C)(C)c1ccccc1OP(=O)(Oc1ccccc1)Oc1ccccc1 [tert-Butylphenyl diphenyl phosphate],88.4 µM
13,C=C(Cl)CSC(=S)N(CC)CC [Sulfallate],86.5 µM
